# 697 NFkB inh – inhibitors of PMA/ionomycin-induced NF-kB reporter, 697 cells, primary screen, B-cell NF-kB inhibitor project, cell-based, luminescence, uHTS; 697 B-cell NF-kB luciferase reporter, 16 h; inhibition, % at 4 µM; 0.33% of 330,000 active; in the data active means inhibition above about 35%
# NR2F2 inh – NR2F2 transcriptional activity inhibitors, primary screen, cell-based, luciferase reporter, HEK293T, luminescence; COUP transcription factor 2 (Homo sapiens), P24468; HEK293T NGFI-A luciferase reporter; inhibition, % at 8.6 µM; 0.7% of 370,000 active; AID 686940, 2013;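 active means inhibition above a per-plate cutoff, mean inhibition of test wells between control levels plus 3 SD, cut at about 38% in these data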;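 further: cells cotransfected with COUP-TFII expression vector driving the NGFI-A reporter; 0% = median of COUP-TF2 test wells and 100% = reporter-only cells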
# Target sequence (P24468 whole entry, looked up): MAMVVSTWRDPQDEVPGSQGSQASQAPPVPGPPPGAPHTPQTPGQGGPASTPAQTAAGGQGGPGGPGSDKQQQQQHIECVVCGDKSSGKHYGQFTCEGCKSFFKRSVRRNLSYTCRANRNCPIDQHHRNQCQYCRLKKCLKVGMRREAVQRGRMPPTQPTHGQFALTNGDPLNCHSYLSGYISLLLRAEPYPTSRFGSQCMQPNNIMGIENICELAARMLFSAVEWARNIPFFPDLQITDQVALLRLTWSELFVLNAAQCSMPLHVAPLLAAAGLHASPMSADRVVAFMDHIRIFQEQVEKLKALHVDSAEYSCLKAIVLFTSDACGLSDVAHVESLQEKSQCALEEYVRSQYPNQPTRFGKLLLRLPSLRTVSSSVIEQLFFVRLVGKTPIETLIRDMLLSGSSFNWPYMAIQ
# Gli-Sufu block – Gli-Sufu pathway antagonists, primary screen, luciferase luminescence, Sufu-KO-LIGHT cells, uHTS; Sufu-KO-LIGHT fibroblasts, Gli luciferase reporter luminescence; inhibition, % at 5 µM; 0.74% of 340,000 active;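 active means inhibition above about 55%, limit read from the data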;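 further: 0% = DMSO-treated cells and 100% = wells with medium but no cells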
# Jurkat NFkB inh – inhibitors of induced NF-kB luciferase reporter, primary screen, TCR NF-kB activation inhibitor project, cell-based, luminescence, uHTS; Jurkat, PMA/ionomycin-induced NF-kB luciferase reporter; inhibition, % at 4 µM; 0.53% of 330,000 active; AID 435003, 2010; in the data active means inhibition above about 50%
# GalR3 antag – GalR3 antagonists in HEK293 cells, primary screen, cell-based, fluorescence readout | AID 651719, 2012 | HEK293 GalR3-CNG cAMP membrane potential fluorescence; galR3 body fused to GalR1 C-terminus | inhibition, % at 3 µM | 0.44% of 360,000 active;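 active means inhibition above the screen-wide average plus 3 SD, cut at about 13% in these data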;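 further: forskolin and galanin both at EC90 stimulate the cells; cAMP rise reported by CNG channel membrane potential dye signal; 0% = forskolin plus galanin with DMSO and 100% = forskolin alone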
# 697 NFkB conf – PMA/ionomycin-induced NF-kB reporter inhibitors, 697 retest, confirmation, B-cell NF-kB inhibitor project, cell-based, luminescence, single concentration; 35% of 2,000 active; 697 B-cell NF-kB luciferase, 16 h; inhibition, % at 4 µM; shares compounds with 697 NFkB inh; in the data active means inhibition mostly above about 28%, no sharp cut-off; inactive means mostly below about 22%
# Numbers without * were called inactive; i = inactive; / = no result given. Shown are actives, neighbours in structure and some others; about 2% of the full set was active somewhere.
SMILES,697 NFkB inh,NR2F2 inh,Gli-Sufu block,Jurkat NFkB inh,GalR3 antag,697 NFkB conf
Cn1c(CNc2ccccc2F)nc2ccccc21,/,-46,/,/,/,/
O=C(Nc1nc2ccccc2s1)c1ccc(OCC2CCCO2)cc1 (stereo not given),-401,23,/,-130,-6,-373
COc1ccc2c(c1)CN1C(=O)N(Cc3ccccc3)S(=O)(=O)CC21 (stereo not given),/,-13,/,/,/,/
CCCCc1ccc(N=N/C(C(=O)Nc2ccccc2OC)=C(/C)O)cc1,7,-11,3,-6,2,/
Cc1c(CCC(=O)NCCCn2ccnc2)c(=O)oc2c(C)c3oc4c(c3cc12)CCCC4,38*,/,-4,18,/,23*
O=C(CN1C(=O)c2ccccc2S1(=O)=O)c1ccc(OC(F)F)cc1,40*,/,78*,17,/,36*
COc1ccc(/C=N/NC(=O)c2cccc(NC(C)=O)c2)c(OC)c1,11,11,2,-10,-1,/
CN(C)C(=O)CCc1ccc2c3c([nH]c2c1)[C@]1(CCc2ccccc2)[C@@H](C(=O)N2CCCCC2)C[C@H](CC(=O)NCc2ccco2)C(=O)N1CC3,39*,3,8,/,-4,24
Cc1ccc(CCNC(=O)CCS(=O)(=O)Cc2ccc(C)cc2)cc1,-2,0,-17,-3,-3,/
Fc1ccc(-c2n[nH]c(=S)n2N=Cc2cccc(OCc3ccccc3)c2)cc1,/,-9,/,/,/,/
CC(=NNC(=S)N1CCCC1)c1ccccn1,/,15,/,/,-6,/
Cc1cc(COc2ccccc2OCc2cc(C)no2)on1,12,12,-2,1,5,/
COc1ccc2nc(Sc3c([N+](=O)[O-])nc(C)n3Cc3ccccc3)[nH]c2c1,39*,4,3,-9,-2,47*
C#CC[N+](C)(C)CCCCCCCCC,-13,10,25,13,-2,/
CCOCCCNC(=S)N1CCC(C(=O)c2ccc3c(c2)OCCO3)CC1,101*,-2,0,-7,-4,19
COC(=O)[C@]12C[C@H](CC(=O)NCCc3ccccc3OC)C(=O)N(Cc3ccc4c(c3)OCO4)C1=C[C@H](C(C)C)O[C@@H]2C1CC1,/,0,/,/,/,/
COc1cc(NC(=O)C2CCCN(S(=O)(=O)c3ccccc3[N+](=O)[O-])C2)cc(OC)c1 (stereo not given),/,9,/,/,/,/
Cc1ccccc1Cn1cc(NC(=O)c2cc(-c3ccco3)on2)cn1,38*,21,5,-26,-3,10
COc1ccc(/C=C\C(=O)O[C@@H]2C(O)C(O[C@@H]3OC(C)[C@H](O[C@@H]4OCC(O[C@H]5O[C@H](CO)[C@@H](O)C(O)C5O)C(O)C4O)C(O)C3O)[C@H](OC(=O)[C@]34CCC(C)(C)C[C@@H]3C3=CCC5[C@@]6(C)CC(O)C(O[C@@H]7OC(CO)C(O)[C@H](O)[C@H]7O)[C@@](C)(C(=O)O)C6CC[C@@]5(C)[C@]3(CO)CC4)O[C@H]2C)cc1 (stereo not given in full),49*,/,33,29,/,44*
O=C(CNS(=O)(=O)c1cccc2ccccc12)N1CCN(c2ncccn2)CC1,/,-19,/,/,/,/
CCOC(=O)[C@]12CCCC=C1N(CCCOC)C(=O)[C@@H]2CC(=O)NCCCN1CCCC1=O,/,12,/,/,/,/
O=c1c2ccccc2ncn1Cc1nc2ccccc2s1,4,-1,8,-11,0,/
O=C(Cc1ccccc1)Nc1ccccc1N1CCOCC1,17,-8,8,6,2,/
COc1ccccc1NC(=O)N1CCN(c2ccc3nnc(-c4ccc(F)cc4)n3n2)CC1,35*,5,20,7,-4,9
COc1ccc(OCC(=O)NNC(=S)NC(=O)C2CCCCC2)cc1,7,15,/,-13,3,/
SMILES,697 NFkB inh,NR2F2 inh,Gli-Sufu block,Jurkat NFkB inh,GalR3 antag,697 NFkB conf
Fc1ccc(Nc2nc3ccccc3s2)cc1,-55,-42,-28,-94,-6,/
COc1ccc(OC)c(CC(=O)Nc2ccc3c(c2)CCC3)c1,5,8,-10,7,-9,/
Cc1ccc(C(=O)CSc2nnc(COc3cc(C)cc(C)c3)o2)cc1,36*,1,4,6,-3,55*
C=CCN1[C@H](Cc2ccccc2)COc2cccc(N3CCSCC3)c2S1(=O)=O,/,16,/,/,/,/
Cc1nc2ccccc2c(=O)n1/N=C1\C(=O)N(C)c2ccccc21,58*,/,/,-7,/,8
O=C(CSc1nnc(-c2ccccn2)n1-c1ccccc1)c1ccc(F)cc1,/,17,/,/,/,/
Cc1c(NC(=O)c2cc(-c3cccs3)nc3ccccc23)c(=O)n(-c2ccccc2)n1C,39*,22,-1,31,-4,20
CCn1c(=O)c2cc(C(=O)NCc3cccs3)sc2c2ccccc21,39*,13,9,-8,/,36*
O=C(NCCCc1ccccc1)[C@H](CO)NC1(C(=O)NCCc2c[nH]c3ccccc23)CCCCC1,/,15,/,/,/,/
COC(=O)CC1CCc2cc(C)cc(C(=O)CC(C)C)c2O1 (stereo not given),/,4,/,/,/,/
COc1cc2sc(NC(=O)c3ccco3)nc2cc1Cl,-116,-28,-69,-65,-5,/
O=C(c1cccc(S(=O)(=O)N2CCOCC2)c1)N1CCCC1,36*,12,4,6,-1,8
COC(=O)[C@]12C[C@H](CC(=O)NCCc3ccccc3OC)C(=O)N(Cc3ccc(Cl)cc3Cl)C1=C[C@H](C1CCCC1)O[C@@H]2C,/,8,/,/,/,/
Cn1c(=O)[nH]c(=O)c2c1nc(N/N=C/c1ccncc1)n2Cc1ccc(Cl)cc1,38*,-10,16,-1,0,18
O=C(Nc1cccc(Cl)c1)Nc1ccccc1C(=O)O,-273,-30,-42,-115,-2,-333
C(=C\c1ccc2ccccc2n1)/c1ccccc1,-280,-22,-81,-105,-1,-373
CC(COc1ccc(Br)cc1)CN1CCC(C(O)(c2ccccc2)c2ccccc2)CC1 (stereo not given),/,3,/,/,/,/
Cc1nnc2ccc(-c3ccc(NS(=O)(=O)c4ccccc4)cc3)nn12,38*,-57,2,11,-4,21
CCN(CC)S(=O)(=O)c1ccc(N/N=C/c2cc(OC)c(OC)cc2OC)nc1,-2,0,6,3,-10,/
CC1(NC(=O)c2ccc(C#Cc3cccc(F)c3)cn2)COC1,/,-6,/,/,/,/
Cc1ccc(CSc2nnc(SCC(=O)N/N=C/C=C/c3ccccc3[N+](=O)[O-])s2)cc1,66*,-3,9,-7,-5,55*

# Screens as filed in PubChem BioAssay.
